# The entries come from a sample that favours hits as a whole.
# BRCT inh green – qHTS Assay for Inhibitors of BRCT-Phosphoprotein Interaction (Green Fluorophore); Breast cancer type 1 susceptibility protein (Homo sapiens), P38398; BRCA1 BRCT-phosphopeptide binding, green fluorescence polarization; Potency, µM (titrated, usually from 76.9 µM), without a hit: at the highest dose activity change, negative = inhibition, actives largely listed as inhibitors; 75,000 tested, 0.05% active;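 also: potency is read from the fitted curve at half-maximal effect; plate controls were peptide without protein for full effect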
#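 Compounds were incubated for 12 min at room temperature with a complex of 100 nM fluorescein-tagged pBACH1 decapeptide and 250 nM His-tagged BRCT protein. Buffer was phosphate pH 7.3 with EDTA, DTT and Tween 20. Disruption of binding lowers the polarization signal.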
# DNA Pol III inh – qHTS Assay for Inhibitors of DNA Polymerase III Holoenzyme System; reconstituted DNA polymerase III holoenzyme replication, biochemical; Potency, µM (highest dose often 57.1 µM), without a hit: at the highest dose activity change, negative = inhibition; 71,000 tested, 0.25% active; AID 603, 2007; also: potency is read from the fitted curve at half-maximal effect; % is scaled to controls: 0 for no effect and ±100 for the full control effect
#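 Reconstituted *E. coli* holoenzyme (0.35 nM Pol III, 1 nM beta, 154 nM SSB, 2 nM primase) was preincubated with compound for 15 min at RT. Synthesis on 1.4 nM ssM13Gori ran 35 min, then was stopped with PicoGreen/EDTA and read as dsDNA fluorescence.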
# ALOX15 inhib – qHTS Assay for Inhibitors of 15-hLO (15-human lipoxygenase). purified 15hLO-1, xylenol orange hydroperoxide absorbance. 74,000 tested, 1.4% active. Potency, µM (top dose mostly 57.1 µM), without a hit: top-dose activity change, negative = inhibition, hits mostly inhibitors. AID 887, 2007; also: potency is read from the fitted curve at half-maximal effect; % is scaled to controls: 0 for no effect and ±100 for the full control effect; nearly all actives have a fitted effect of over 55% in size
# Target sequence (P16050 whole entry, looked up): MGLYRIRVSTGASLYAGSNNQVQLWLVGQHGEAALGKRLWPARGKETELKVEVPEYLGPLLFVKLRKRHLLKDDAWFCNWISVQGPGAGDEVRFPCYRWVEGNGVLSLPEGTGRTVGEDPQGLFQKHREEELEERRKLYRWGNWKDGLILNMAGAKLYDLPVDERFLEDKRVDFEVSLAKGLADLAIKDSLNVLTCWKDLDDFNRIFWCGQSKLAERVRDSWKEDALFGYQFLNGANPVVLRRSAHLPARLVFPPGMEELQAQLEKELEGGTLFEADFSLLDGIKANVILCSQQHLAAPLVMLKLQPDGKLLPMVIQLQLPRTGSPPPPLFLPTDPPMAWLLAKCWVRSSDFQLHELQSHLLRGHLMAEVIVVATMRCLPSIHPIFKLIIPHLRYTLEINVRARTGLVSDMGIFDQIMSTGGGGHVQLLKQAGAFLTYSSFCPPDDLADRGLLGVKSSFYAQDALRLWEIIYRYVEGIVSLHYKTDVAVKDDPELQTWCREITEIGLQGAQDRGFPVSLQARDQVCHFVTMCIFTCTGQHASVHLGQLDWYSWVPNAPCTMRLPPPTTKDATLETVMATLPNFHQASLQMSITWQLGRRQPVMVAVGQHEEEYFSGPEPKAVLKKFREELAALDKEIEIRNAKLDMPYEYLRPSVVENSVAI
#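 Inhibition is scored from a chromogenic endpoint. After 15 min enzyme-compound contact, arachidonic acid (50 uM final) reacts 6 min with 40 nM 15hLO-1 at room temperature, then Fe-XO reagent is added for 30 min and absorbance ratio recorded.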
# ALOX15B inhib – qHTS Assay for Inhibitors of 15-hLO-2 (15-human lipoxygenase 2) | Polyunsaturated fatty acid lipoxygenase ALOX15B (Homo sapiens), O15296 | purified 15hLO-2, xylenol orange hydroperoxide absorbance | Potency, µM (highest dose often 57.1 µM), without a hit: at the top dose activity change, negative = inhibition, most hits filed as inhibitors | 110,000 tested, 0.56% active | AID 881, 2007; also: potency is read from the fitted curve at half-maximal effect; % is scaled to controls: 0 for no effect and ±100 for the full control effect; nearly all actives have a fitted effect of over 60% in size
#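 Purified human 15hLO-2 (50 nM final) preincubated with compounds 15 min at room temperature in 25 mM Hepes pH 7.5, 0.01% Triton X-100, then 45 uM arachidonic acid added for 90 min; hydroperoxide detected via ferrous/xylenol orange, 573/405 nm absorbance ratio.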
# YjeE inh – qHTS Assay for Inhibitors of YjeE. tRNA threonylcarbamoyladenosine biosynthesis protein TsaE (Escherichia coli (strain …. purified YjeE enzyme, qHTS inhibition assay. Potency, µM. 71,000 tested, 0.05% active. AID 605, 2007
#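 Fluorescence polarization of a BODIPY Texas Red–ADP probe (2 uM) bound to purified YjeE (10 uM) was read after 15 min room-temperature incubation with compounds. Loss of polarization marks inhibitors; ADP serves as titrated control.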
# BRCT PPI red – qHTS Assay for Inhibitors of BRCT-Phosphoprotein Interaction (Red Fluorophore). Breast cancer type 1 susceptibility protein (Homo sapiens), P38398. BRCT-phosphopeptide binding, red fluorescence polarization. Potency, µM (series often up to 76.9 µM), without a hit: at the top dose activity change, negative = inhibition, usual class: inhibitors. 75,000 tested, 0.03% active; also: % is scaled to controls: 0 for no effect and ±100 for the full control effect
#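 Rhodamine-labelled pBACH1 10-mer (100 nM) bound to BRCT domain (100 nM) at pH 7.3; compounds incubated 12 min room temperature, polarization read. Free peptide defines full inhibition; unlabelled decapeptide titrated as control.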
# Numbers without * were called inactive; i = inactive; u = inconclusive; x = not tested or not shown; [ ] = dose if it differs, or a comment. Calls follow the shape of the dose curve; as a rule, active = well fitted curve in the direction sought with a large enough effect; inconclusive = small, poorly fitted or top-dose-only effect, or another doubt; inactive = no such curve, though single readings can be large; an effect the other way counts as inactive or inconclusive.
SMILES,BRCT inh green,DNA Pol III inh,ALOX15 inhib,ALOX15B inhib,YjeE inh,BRCT PPI red
COc1ccc2c3c(cccc13)NN=C2C,-7%,32µM*,13µM*,x,i,-5%
O=C1c2ccc(O)c(O)c2C(=O)c2c(O)ccc(O)c21,0%[3.08 µM],x,0.25µM*,u,x,32µM*
CCCc1cc(-c2[nH]ncc2-c2ccc3c(c2)OCCCO3)c(O)cc1OC,x,x,x,13%,x,x
CCN(CC)c1ncc(C)c(=O)[nH]1,x,x,x,2%,x,x
Cc1ccc(S(=O)(=O)Nc2ccc(O)c(C(=O)O)c2)c(C)c1,0%,x,-4%,x,x,-2%
c1ccc(-c2cnc(CSc3ncnc4sccc34)o2)cc1,3%,u,16µM*,x,i,-11%
C[C@H](N)C(=O)OC(C)(C)Cc1ccc(Cl)cc1,1%,4%,7%,36%,i,-2%
CC(C)C1=Nc2cccc3cccc(c23)N1,x,x,x,10µM*,x,x
CC1(C)Cc2c(c(N3CCOCC3)nc3sc(-c4ccc(C(=O)O)o4)c(N)c23)CO1,11%,-12%,20µM*,x,i,0%
O=C1c2ccccc2NC(c2ccncc2)N1c1ccccn1 (stereo not drawn),-4%,-1%,11%,13%,i,-1%
O=c1ccn([C@H]2O[C@H](CO)[C@@H](O)[C@@H]2O)c(=O)[nH]1,x,-3%,x,x,i,x
Nc1cccc(Nc2nc(OC(C(F)(F)F)C(F)(F)F)nc(OC(C(F)(F)F)C(F)(F)F)n2)c1,x,x,x,22%,x,x
O=C(O)Cn1c(=O)oc2cc(S(=O)(=O)NC3CCCCC3)ccc21,0%,-7%,-6%,x,i,0%
Nc1nc(N)c2nn(-c3ccc(C(=O)O)cc3)nc2n1,0%[15.4 µM],-6%[11.4 µM],5%[11.4 µM],-6%[11.4 µM],i,0%[15.4 µM]
CC(/C=C/C=C(C)/C=C/C(=O)O)=C\C=C\C=C(C)\C=C\C=C(C)\C=C\C(=O)O,-5%,2.5µM*,u,u,i,-3%
O=C(C1COc2ccccc2O1)N1CCc2ccccc21 (stereo not drawn),-4%,u,16µM*,-21%,i,-6%
NCCOB(c1ccccc1)c1ccccc1,12%,-2%,0.63µM*,20µM*,u,-29%
N=C1[C@@H](O)[C@]2(I)c3ccccc3N3C(=N)[C@H](O)[C@@H]4c5ccccc5N1[C@@H]4[C@@H]32,4%[15.4 µM],-11%[11.4 µM],u,u,i,-24%[15.4 µM]
CC(C)Sc1oc(-c2ccco2)nc1S(=O)(=O)c1ccc(F)cc1,8%,-6%,25µM*,x,i,-2%
O=C(/C=C/c1ccc(O)cc1)c1ccccc1O,0%[3.08 µM],x,10µM*,-5%,x,4%
COc1ccccc1CNc1ccnc(-c2ccc3c(c2)OCO3)n1,3%,0%,13µM*,-10%,i,0%
O=C(NC(=S)Nc1ccc(N2CCCCC2)cc1)c1cccs1,x,x,x,20µM*,x,x
CCCn1c(C)nc2c(N(CCN(C)C)Cc3ccccc3)nc(C)nc21,0%,-4%,16µM*,19%,i,-2%
C=C(C)C(=O)OCC1CN2C(CCC(C)C2c2ccc(Br)cc2)C(=O)O1 (stereo not drawn),1%[15.4 µM],x,6%[11.4 µM],x,x,-1%[15.4 µM]
COc1ccc2c(c1)Cc1sc(NC(=O)c3cccs3)nc1-2,-5%,-6%,32µM*,4%,i,1%
SMILES,BRCT inh green,DNA Pol III inh,ALOX15 inhib,ALOX15B inhib,YjeE inh,BRCT PPI red
Cc1cc(=O)n2[nH]c(C)c(-c3ccc(Cl)cc3)c2n1,-3%,20µM*,18%,-2%,i,-1%
CC(C)c1cc(Nc2cccc(O)c2)cc(C(C)C)c1O,0%,-3%,10µM*,13µM*,i,-5%
O=C(O)c1[nH]c2c([N+](=O)[O-])cc([N+](=O)[O-])cc2c1C(=O)O,-3%[15.4 µM],0%[11.4 µM],-2%[11.4 µM],-9%[11.4 µM],i,-1%[15.4 µM]
N#CC(c1nc2ccccc2nc1N1CCCC1)S(=O)(=O)c1cccs1 (stereo not drawn),4%,-18%,10µM*,u,i,-1%
O=C(CSc1ccccc1Cl)c1ccco1,0%,-2%,-23%,-7%,i,0%
CCc1ccc2[nH]c(=O)c(CN(CCCN3CCOCC3)C(=O)Nc3ccc(F)cc3)cc2c1,9%,-3%,16µM*,57%,i,-2%
COc1ccccc1-c1cc(C(=O)N2CCc3ccccc3C2)no1,2%,7%,-15%,x,i,0%
O=C(O)c1ccc(OCc2ccccc2)c(Cl)c1,-2%[15.4 µM],-3%[11.4 µM],7%[11.4 µM],1%[11.4 µM],i,2%[15.4 µM]
CCC(C)CCCCC(=O)N[C@@H](CCN)C(=O)N[C@H](C(=O)N[C@@H](CCN)C(=O)N[C@H]1CCNC(=O)C([C@@H](C)O)NC(=O)[C@@H](CCN)NC(=O)[C@H](CCN)NC(=O)[C@H](CC(C)C)NC(=O)[C@@H](CC(C)C)NC(=O)[C@H](CCN)NC1=O)[C@@H](C)O (stereo partly drawn),x,x,x,117%[0.0915 µM],x,x
CCOC(=O)c1[nH]c2ccc(C)cc2c1NC(=O)CN1CCCCC1,-2%,-2%,-2%,-3%,i,-1%
C=CC(C1=CC(=O)C(OC)=C(OC)C1=O)c1ccccc1 (stereo not drawn),-1%,x,u,u,x,-3%
O[Si@](CCCN1CCCCC1)(c1ccc(F)cc1)C1CCCCC1,-1%,-7%,-9%,35%,i,-1%
CCOC(=O)c1c(C)[nH]c(N=Nc2ccccc2)c1C,x,x,x,-6%,x,x
CCN(CC)CCCC(C)NC(=O)c1ccc(-n2c(=O)c(=O)[nH]c3ccccc32)cc1 (stereo not drawn),-3%,x,2%,x,x,0%
O=c1cc(CF)[nH]c(=S)[nH]1,-2%[15.4 µM],2%[11.4 µM],3%[11.4 µM],3%[11.4 µM],i,0%[15.4 µM]
Cc1cccc2sc(N)nc12,0%,-5%,3%,-5%,i,0%
N#CC1=C(N)SC(N)=C(C#N)C1c1ccnc2ccccc12,111%,13%,4µM*,u,i,-1%
CCCn1c(C)nc2c(NCCN(C)C)nc(C)nc21,-1%,0%,25µM*,23%,i,-2%
N#Cc1c2c(c(-c3ccco3)[nH]c1=O)CCCC2,x,x,x,-10%,x,x
CCCSC1=N/C(=C\C=C\c2ccco2)C(=O)S1,-10%,1.3µM*,2.5µM*,25µM*,i,-30%
O=C(O)/C=C\c1c2ccc(=O)c(O)c-2oc2c(O)c(O)ccc12,6.3µM*,0.1µM*,1.6µM*,u,u,u
O=C(Cn1ncn2c(cc3ccccc32)c1=O)NCCC1=CCCCC1,3%,-8%,16µM*,-3%,i,-2%
CC(=O)N1CC[C@@H]2CC(=O)CC[C@@H]21,x,x,x,-2%[0.0915 µM],x,x

# Compound activity from PubChem BioAssay.
